Laboratory results reported in PubChem BioAssay (NCI).
About 83,000 compounds went through this panel and 20% of them were active in at least one assay; those are over-represented in the sample as a whole.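 Single-concentration screen, 48 h exposure, 96-well plates. Endpoint: percent growth. Below 10 = active.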 A number with no mark means an inactive call. Calls of active or inactive are those of the source.

Key:
Assay in all cases: NCI-60 one-dose screen, 48 h (100 = growth as untreated, 0 = no growth, -100 = all killed)
Conditions in all cases: 10 µM
[1] = test system: NCI-H23 lung
[2] = test system: NCI-H226 lung
[3] = test system: NCI-H322M lung
[4] = test system: HOP-62 NSCLC
[5] = test system: NCI-H460 lung
[6] = test system: HOP-92 NSCLC
[7] = test system: NCI-H522 lung
[8] = test system: A549/ATCC NSCLC
[9] = test system: 786-0 renal
[10] = test system: COLO 205 colon

Row | Structure (SMILES) | growth [1] | growth [2] | growth [3] | growth [4] | growth [5] | growth [6] | growth [7] | growth [8] | growth [9] | growth [10]
1 | COc1cccc2c1C(=O)c1c(O)c3c(c(O)c1C2=O)C[C@@](O)(C(=O)COC(=O)c1ccccc1)C[C@@H]3OC1CC(N)C(O)C(C)O1 (stereo not given in full) | -65.6% (active) | -71.9% (active) | -95.7% (active) | -96.8% (active) | -80.9% (active) | -77.9% (active) | -85.8% (active) | -85.1% (active) | -83.9% (active) | -90.9% (active)
2 | O=C(c1ccccc1)C(Nc1ccccc1)c1ccccc1 (stereo not given) | 84.5% | 82.7% | 85.4% | 83.5% | 98.1% | 78.6% | 67.7% | 87.4% | 97.3% | 98.7%
3 | Cc1ccc(C)c2c1sc1nc3n[nH]c(N)c3c(=N)n12 | 107% | 105% | 113% | 104% | 107% | 97.2% | 87.4% | 106% | 111% | 112%
4 | O=c1oc2c3ccc4cnccc4c3[nH]c2c2ccccc12 | 65% | 77.1% | 78.6% | 70.8% | 5.33% (active) | 49.2% | -11.5% (active) | 0.199% (active) | 12.2% | -57.2% (active)
5 | CCc1cc2n(n1)-c1ncc(C(=O)OC)cc1Oc1ccccc1-2 | 104% | 99.8% | 108% | 95.4% | 104% | 86.2% | 94.2% | 91.4% | 100% | 116%
6 | CN(C)c1ccc2cc(-c3cc4c(oc3=O)-c3ccccc3OC4O)c(=O)oc2c1 (stereo not given) | -3.16% (active) | -14.9% (active) | 39% | 12.1% | 56.7% | -49.1% (active) | -57.2% (active) | 39.5% | -15.7% (active) | -56.2% (active)
7 | O=C(CCl)N1c2ccccc2Sc2ccc3ccccc3c21 | -76.5% (active) | 34.4% | 65.9% | -77.8% (active) | -35.4% (active) | -78.3% (active) | -81.1% (active) | 38% | -62.8% (active) | -76.3% (active)
8 | COC(=O)c1c(C)nc(Nc2nc3ccccc3s2)nc1-c1ccc(Cl)cc1Cl | 103% | 102% | 106% | 97% | 106% | 107% | 96.1% | 107% | 104% | 110%
9 | N=C(N)c1ccc(-c2ccc(-c3cccs3)s2)nc1 | 71.2% | 67.6% | -13.1% (active) | 66.5% | -22% (active) | -9.04% (active) | 72.8% | 2.67% (active) | 56.2% | -94% (active)
10 | CCOC(=O)c1sc(NC(=O)c2cc(OC)c(OC)c(OC)c2)nc1C | 93.3% | 88.8% | 161% | 116% | 108% | 46.9% | 67.4% | 101% | 114% | 122%
11 | CN(C)c1ccc2c(c1)OC(N)=C(C#N)C2c1ccc2c(c1)CCCN2C (stereo not given) | 33.3% | 37.3% | 52.3% | 31.7% | 12.4% | 47.1% | -26.4% (active) | 27.5% | 43.7% | -10.2% (active)
12 | CN(C)Cc1cccs1 | 94% | 93.9% | 101% | 69.1% | 108% | 97.2% | 94.2% | 93.7% | 103% | 107%
13 | CC(C)/C=N/NC(N)=S | 96.6% | 95.7% | 101% | 75.6% | 97.4% | 73.1% | 94% | 71.8% | 100% | 103%
14 | CCOC(=O)c1c(C)n(-c2ccc(Cl)cc2)c2ccc(OC(=O)/C=C/c3ccccc3)cc12 | 93.3% | 95.1% | 94.8% | 95% | 99.1% | 58% | 82.3% | 67.7% | 94.3% | 93.1%
15 | O=C(O)CN1C(=O)C=CC1=O | 106% | 108% | 90.9% | 107% | 107% | 111% | 103% | 108% | 103% | 94.8%
16 | O=C(c1ccc(Cl)cc1)c1no[n+]([O-])c1C(=O)c1ccc(Cl)cc1 | 98.4% | 102% | 107% | 104% | 108% | 88.4% | -77.8% (active) | 104% | -34.5% (active) | 107%
17 | NCCNc1ccc2cc(-c3nc4ccccc4[nH]3)c(=O)oc2c1 | 90.7% | 87.4% | 103% | 94.7% | 98.9% | 82.7% | 97.3% | 102% | 106% | 104%
18 | Cc1ccc(S(=O)(=O)Nc2cccc3[nH]c(C(F)(F)F)nc23)cc1 | 39.5% | 68.4% | 36.4% | 36.4% | 7.86% (active) | -3.66% (active) | -6.23% (active) | 24% | 47.7% | -21.6% (active)
19 | O=C(NCc1cn(Cc2cccc(Oc3ccccc3)c2)nn1)c1cccnc1Nc1ccccc1 | 51.9% | 61.5% | 76.9% | 54.8% | 27% | 34.9% | 54.5% | 50.6% | 51.4% | 69.9%
20 | Cc1ccc(-c2cc(-c3cccc(Nc4ccnc5cc(Cl)ccc45)c3)nc3nc(N)[nH]c(=O)c23)cc1 | 100% | 96.6% | 91.3% | 113% | 110% | 14.6% | 21% | 102% | 94.9% | 125%
21 | CC(=O)c1c(O)cc2c3c1OC(C)(C)C1CCC(C)(CC31)O2 (stereo not given) | 100% | 85.8% | 98% | 106% | 108% | 92% | 102% | 98.1% | 104% | 92.3%
22 | C#Cc1ccc(-n2c(/C=C/c3cc(OC)c(OC)c(OC)c3)nc3ncccc3c2=O)cc1 | 73.6% | 56.1% | 68.3% | 66.2% | 72.6% | 6.32% (active) | 7.99% (active) | 44.1% | 75.9% | 31.1%
23 | COc1cc(Cn2c(-c3ccccc3)c(Cl)c3c2-c2oncc2CC3)cc(OC)c1 | 72.2% | 109% | 68.5% | 102% | 46.3% | 51.7% | 9.45% (active) | 53.5% | 74.7% | 113%
24 | CCC1(C)OC(=O)NC1=O (stereo not given) | 96% | 93.1% | 105% | 71.1% | 111% | 93.2% | 84.5% | 79.2% | 99.6% | 103%
25 | COc1cc(-c2nc3cc(Cl)c(Cl)cc3[nH]2)ccc1OCC(=O)NN | 92.8% | 90.5% | 79.1% | 72% | 84.8% | 94% | 67.5% | 71% | 96.1% | 108%
26 | Cc1ccc(-c2cc(C(=O)Nc3ccc(S(=O)(=O)N4CCCCC4)cc3)[nH]n2)c(O)c1 | 55.4% | 76.5% | 89.3% | 90.7% | 51.6% | 56.1% | 72.1% | 52.2% | 62.3% | 55.3%
27 | COc1cc(/C=C/C(=O)c2cc(-c3ccc(C(F)(F)F)cc3)ccc2O)cc(OC)c1OC | 64.3% | 84.1% | 82.1% | 98.7% | 56.5% | 63.1% | 40.8% | 81.4% | 80.3% | 71.6%
28 | CCc1ccc(-c2nnc(COc3ccc(-c4nc5ccccc5[nH]4)cc3OC)o2)cc1 | 72.4% | 81.4% | 96.9% | 83.2% | 45.5% | 79% | 91.6% | 60.3% | 22.3% | 64.4%
